Cytotoxicity call data for 68 compounds are collected here from the antibiotic and cytotoxicity screens of Wong et al. (2023).

Screen size: about 39,000 compounds; about 3,300 (8.5%) were called active. This excerpt belongs to a sample that is enriched for actives.

This assay concerns HepG2. As to the kind of experiment: cytotoxicity call (relative viability < 0.9). Conditions: 10 µM.
As for `Cc1cc2nc3ccc(N(C)C)cc3[s+]c2cc1N.[Cl-]`, the cytotoxicity call is “active”.

In the case of `C[C@H](CO)N1C[C@H](C)[C@H](CN(C)S(=O)(=O)c2cn(C)cn2)Oc2c(NS(=O)(=O)c3cn(C)cn3)cccc2C1=O`, the cytotoxicity call is “inactive”.

Take `O=C(C[C@H]1CC[C@H]2[C@@H](COC[C@H](O)CN2S(=O)(=O)c2ccc(F)cc2)O1)N[C@@H]1CCN(Cc2ccccc2)C1`: the cytotoxicity call was “inactive”. Next, `C[C@@H]1CCCCO[C@@H](CN(C)S(=O)(=O)c2ccc(Cl)cc2)[C@H](C)CN([C@@H](C)CO)C(=O)c2cc(NS(=O)(=O)c3ccc(Cl)cc3)ccc2O1`: “inactive”; `Cc1ccc(S(=O)(=O)Nc2ccc3c(c2)C(=O)N([C@H](C)CO)C[C@@H](C)[C@@H](CN(C)Cc2ccc(-c4ccccc4)cc2)O3)cc1`: “active”; `Nc1nc(=O)c2ncn(CCC(CO)CO)c2[nH]1`: “inactive”. With `NCc1ccc(S(=O)(=O)O)cc1`, the cytotoxicity call is “inactive”. Next, `C[C@@H]1CN([C@@H](C)CO)C(=O)c2cc(NC(=O)Nc3ccccc3)ccc2O[C@@H](C)CCCCO[C@@H]1CN(C)C(=O)Nc1ccccc1`: “inactive”; `C[C@@H]1CN([C@H](C)CO)C(=O)c2cccc(NC(=O)C3CC3)c2O[C@H]1CN(C)Cc1ccc(Oc2ccccc2)cc1`: “inactive”; `CCC(=O)OC1(C(=O)SCF)C(C)CC2C3CC(F)C4=CC(=O)C=CC4(C)C3(F)C(O)CC21C` (stereo not given): “inactive”. As to `COC(=O)c1sccc1NC(=O)Cn1cnc2c1c(=O)n(C)c(=O)n2C`, the cytotoxicity call is “inactive”. Next, `C[C@H]1CCCCO[C@@H](CN(C)C(=O)Nc2ccc(C(F)(F)F)cc2)[C@@H](C)CN([C@@H](C)CO)C(=O)c2cc(NS(=O)(=O)c3cccs3)ccc2O1`: “inactive”. Next, `Cc1noc(C)c1NC(=O)Nc1cccc2c1O[C@@H](CN(C)S(=O)(=O)c1ccccc1)[C@@H](C)CN([C@@H](C)CO)C2=O`: “inactive”. In the case of `Cc1noc(C)c1NC(=O)N(C)C[C@@H]1Oc2ncc(C#CCN(C)C)cc2C(=O)N([C@@H](C)CO)C[C@H]1C`, the cytotoxicity call was “inactive”. The entry for `COC1=C(OC)C(=O)C(CC=C(C)CCC=C(C)CCC=C(C)CCC=C(C)CCC=C(C)CCC=C(C)CCC=C(C)CCC=C(C)CCC=C(C)CCC=C(C)C)=C(C)C1=O` is “inactive”; for `C[C@@H]1CN([C@@H](C)CO)C(=O)c2cc(NC(=O)C3CCCCC3)ccc2O[C@@H](C)CCCCO[C@@H]1CN(C)Cc1ccc(Cl)c(Cl)c1` it is “inactive”; for `Nc1nc2c(ncn2COC(CO)CO)c(=O)[nH]1.O` it is “inactive”. Next, `Cc1noc(C)c1NC(=O)N(C)C[C@@H]1Oc2ccc(NS(=O)(=O)c3c(C)noc3C)cc2C(=O)N([C@@H](C)CO)C[C@H]1C`: “inactive”; `COc1ccc(CCN(C)CCCOc2ccc(S(=O)(=O)c3[nH]c4ccccc4c3C(C)C)cc2)cc1OC`: “active”; `COCCNC(=O)C[C@@H]1C[C@H]2c3cc(NC(=O)COC)ccc3O[C@H]2[C@@H](CO)O1`: “inactive”. The entry for `Cc1noc(N)c1C(=O)O` is “inactive”. On to `[N-]=[N+]=Nc1ccccc1C[C@]1(C(=O)N2CCCCC2)N=C(c2ccc(OCCCO)cc2)O[C@H]1c1ccccc1`, for which the cytotoxicity call is “active”. Next, `CN1C(=O)c2cc(NC(=O)c3ccc(F)cc3)ccc2OC[C@H]2O[C@@H](CC(=O)N3CCOCC3)CC[C@H]21`: “inactive”; `C[C@@H]1CN([C@H](C)CO)C(=O)c2cc(C#CCc3ccccc3)cnc2O[C@H]1CN(C)C(=O)C1CCOCC1`: “inactive”; `C[C@@H]1CCCCO[C@H](CN(C)Cc2ccc3c(c2)OCO3)[C@@H](C)CN([C@@H](C)CO)C(=O)c2cc(NC(=O)Nc3ccc(C(F)(F)F)cc3)ccc2O1`: “active”. As for `CNCc1ccncc1`, the cytotoxicity call was “inactive”. The entry for `O=c1[nH]cc(S(=O)(=O)N2CCN(c3ccccc3F)CC2)c(=O)[nH]1` is “inactive”; for `O=c1nc(Nc2ccccc2)cn[nH]1` it is “inactive”.

Consider `CC(C)NC(=O)Nc1ccc2c(c1)C(=O)N([C@@H](C)CO)C[C@H](C)[C@@H](CN(C)S(C)(=O)=O)OCCCC[C@H](C)O2`, for which the cytotoxicity call is “inactive”. As for `C[C@H](CO)N1C[C@H](C)[C@@H](CN(C)C(=O)NC2CCCCC2)OCCCC[C@H](C)Oc2ccc(NC(=O)Cc3ccccc3)cc2C1=O`, the cytotoxicity call was “inactive”. In the case of `C[C@@H]1CN([C@@H](C)CO)C(=O)Cc2cc(NS(=O)(=O)c3ccc(Cl)cc3)ccc2O[C@H]1CN(C)Cc1ccc(-c2ccccc2)cc1`, the cytotoxicity call is “active”.

Turning to `O=C(C[C@@H]1CC[C@@H]2[C@H](COC[C@H](O)CN2Cc2ccccc2F)O1)N[C@H]1CCN(Cc2ccccc2)C1`, the cytotoxicity call was “inactive”.

In the case of `O[C@@H]1Cc2ccccc2[C@H]1O`, the cytotoxicity call is “inactive”. The entry for `O=C(N[C@@H](c1ccc(-c2ccccc2)cc1)c1cnccn1)C1CCN(Cc2cccc(C(F)(F)F)c2)CC1` is “inactive”; for `C[C@H]1CN([C@@H](C)CO)C(=O)CCCn2cc(nn2)CO[C@H]1CN(C)C(=O)Nc1cccc(Oc2ccccn2)c1` it is “inactive”. Turning to `C[C@@H]1CN([C@@H](C)CO)C(=O)c2cc(NC(=O)Nc3ccccc3)ccc2O[C@@H]1CN(C)Cc1ccc(C(F)(F)F)cc1`, the cytotoxicity call was “active”. As for `NCc1ccc2occc2c1`, the cytotoxicity call was “inactive”.

Regarding `CCn1cc(-c2ccc3ccccc3n2)c(=S)c2ccccc21`, the cytotoxicity call was “active”.

Take `COCCOC(=O)N1C(=O)[C@@]2(c3cc(C#CC4=CCCCC4)ccc31)[C@H](c1ccc(OCCO)cc1)N1[C@H](c3ccccc3)[C@H](c3ccccc3)OC(=O)[C@H]1[C@@H]2C(=O)N1CCN(c2ncccn2)CC1`: the cytotoxicity call is “inactive”. The entry for `CCOC(=O)n1ncc(C#N)c1N` is “inactive”.

Turning to `O=C(C[C@@H]1CC[C@H]2[C@@H](COC[C@@H](O)CN2S(=O)(=O)c2cccc(Cl)c2)O1)N1CCOCC1`, the cytotoxicity call was “inactive”. Regarding `C[C@@H]1CN([C@H](C)CO)C(=O)c2cccc(NS(=O)(=O)c3cn(C)cn3)c2O[C@H]1CN(C)Cc1ccc(C(=O)O)cc1`, the cytotoxicity call is “inactive”.

For the compound `C[C@@H]1CCCCO[C@H](CN(C)S(=O)(=O)c2ccccc2)[C@@H](C)CN([C@H](C)CO)C(=O)c2cc(NC(=O)C3CCCCC3)ccc2O1`, the cytotoxicity call is “inactive”. The entry for `C=C(NC(=O)C(=C)NC(=O)c1csc(C2=N[C@H]3c4csc(n4)[C@H]4NC(=O)c5csc(n5)[C@H](C(C)(O)[C@@H](C)O)NC(=O)[C@H]5CSC(=N5)C(=CC)NC(=O)[C@H]([C@@H](C)O)NC(=O)c5csc(n5)[C@]3(CC2)NC(=O)[C@H](C)NC(=O)C(=C)NC(=O)[C@H](C)NC(=O)[C@H]([C@H](C)CC)N[C@@H]2C=Cc3c([C@H](C)O)cc(nc3[C@H]2O)C(=O)O[C@@H]4C)n1)C(N)=O` (stereo not given in full) is “active”. Take `C[C@@H]1CN([C@@H](C)CO)C(=O)c2cc(NS(=O)(=O)c3ccccc3)ccc2O[C@@H](C)CCCCO[C@H]1CN(C)C(=O)c1ccccc1`: the cytotoxicity call was “inactive”.

For `C[C@H](CO)N1C[C@H](C)[C@@H](CN(C)Cc2ccc(-c3ccccc3)cc2)Oc2ccc(NC(=O)Nc3ccc(F)cc3)cc2C1=O`, the cytotoxicity call was “inactive”. The entry for `C[C@@H]1CCCCO[C@@H](CN(C)S(=O)(=O)c2cccs2)[C@H](C)CN([C@H](C)CO)C(=O)c2cc(NC(=O)Nc3ccccc3)ccc2O1` is “active”; for `C[C@@H]1CCCCO[C@H](CN(C)Cc2ccc(C(=O)O)cc2)[C@@H](C)CN([C@@H](C)CO)C(=O)c2cc(NC(=O)Cc3ccccc3)ccc2O1` it is “inactive”. The entry for `COc1ccccc1CN1C(=O)c2ccccc2[C@@]2(Cc3ccccc3N(C(C)C)C2=O)[C@@H]1c1ccc(CO)cc1` is “inactive”; for `C[C@@H]1CN([C@@H](C)CO)C(=O)Cc2cc(NC(=O)NC3CCCCC3)ccc2O[C@@H]1CN(C)Cc1ccc(Cl)c(Cl)c1` it is “active”. With `C[C@@H]1CCCCO[C@@H](CN(C)S(=O)(=O)c2cn(C)cn2)[C@@H](C)CN([C@H](C)CO)C(=O)c2cc(NC(=O)c3ccncc3)ccc2O1`, the cytotoxicity call is “inactive”.

Consider `C[C@@H]1CN([C@@H](C)CO)C(=O)Cc2cc(NC(=O)Nc3ccc(C(F)(F)F)cc3)ccc2O[C@H]1CN(C)Cc1ccc2c(c1)OCO2`, for which the cytotoxicity call was “active”.

In the case of `C=C1CC[C@@H]2C(C)(C)CCC[C@@]2(C)[C@@H]1CC/C(C)=C/C(=O)OC`, the cytotoxicity call was “inactive”. Next, `C[C@@H]1CN([C@@H](C)CO)C(=O)c2cc(-c3ccc(C(=O)N(C)C)cc3)cnc2O[C@@H]1CN(C)C(=O)c1cccnc1`: “inactive”; `O=C(C[C@@H]1C[C@@H]2c3cc(NC(=O)Nc4ccc(C(F)(F)F)cc4)ccc3O[C@@H]2[C@H](CO)O1)NC1CCCCC1`: “active”. Next, `CC12CC(OC1=O)C1(C)CCC3(C)C(=CCC4C5(C)CCC(O)C(C)(C)C5CCC43C)C1C2` (stereo not given): “inactive”; `COc1ccc(S(=O)(=O)N(C)C[C@@H]2OCCCC[C@H](C)Oc3ccc(NC(=O)CCC(F)(F)F)cc3C(=O)N([C@@H](C)CO)C[C@H]2C)cc1`: “inactive”; `C[C@H](CO)N1C[C@H](C)[C@@H](CN(C)Cc2ccccc2F)Oc2cc(C#CC3CC3)ccc2S1(=O)=O`: “inactive”. Consider `CNC(=O)C[C@H]1CC[C@H]2[C@@H](COC[C@H](O)CN2C(=O)Nc2ccc3c(c2)OCO3)O1`, for which the cytotoxicity call is “inactive”. With `Cc1noc(C)c1NC(=O)N(C)C[C@H]1Oc2ncc(C#CCN(C)C)cc2C(=O)N([C@@H](C)CO)C[C@H]1C`, the cytotoxicity call is “inactive”. For the compound `C[C@@H]1CCCCO[C@@H](CN(C)S(=O)(=O)c2ccc(Cl)cc2)[C@@H](C)CN([C@@H](C)CO)C(=O)c2cc(NC(=O)Cc3ccccc3)ccc2O1`, the cytotoxicity call is “inactive”. Next, `NC(=O)c1cn([C@@H]2O[C@H](CO)[C@@H](O)[C@H]2O)c2ncnc(N)c2c1=O`: “inactive”. For `Cc1noc(C)c1NC(=O)Nc1ccc2c(c1)CC(=O)N([C@@H](C)CO)C[C@H](C)[C@@H](CN(C)S(=O)(=O)c1cccs1)O2`, the cytotoxicity call was “inactive”. In the case of `C[C@@H]1CN([C@H](C)CO)C(=O)c2cc(NS(=O)(=O)c3ccc(F)cc3)ccc2O[C@@H](C)CCCCO[C@@H]1CN(C)CC1CCCCC1`, the cytotoxicity call was “inactive”. Regarding `O=C(N[C@@H]1CC[C@H](CCNS(=O)(=O)c2ccccc2)O[C@@H]1CO)c1cnccn1`, the cytotoxicity call was “inactive”. The entry for `Cc1cc(C(C)(C)C)c(O)c(C(C)(C)C)c1` is “active”; for `COCC(=O)Nc1ccc2c(c1)C(=O)N(C)[C@H]1CC[C@@H](CC(=O)N3CCc4ccccc4C3)O[C@H]1CO2` it is “inactive”; for `C[C@H](CO)N1C[C@H](C)[C@H](CN(C)C(=O)Nc2ccc3c(c2)OCO3)Oc2c(NC(=O)Nc3ccc(C(F)(F)F)cc3)cccc2C1=O` it is “active”.
